Measured values from PubChem BioAssay AID1159580 (chemical genetic matrix, 2015).
The whole screen tested about 5,500 compounds, of which about 2,000 (36%) were called active. Roughly 18% stayed inconclusive and do not appear here. Cut-off read from the data, not from the text of the source: active = normalized growth mostly below about 0.91 (no sharp cut-off); inconclusive = no clear call, values can overlap the other calls; inactive = mostly above about 0.92. The list shows a part of the results.

Assay: chemical genetic growth profiling, strain panel (AID 1159580);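 note: tested at 20 µM; growth read once vehicle control cultures reached saturation at 30 °C; 1 = growth at the plate median or of vehicle wells; lower values mean less growth of the strain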
Details: S. cerevisiae deletion strains, growth OD

Measured: normalized growth

COC(=O)CCC(C)C1CCC2C3CC[C@@H]4C[C@H](O)CC[C@]4(C)C3C[C@H](O)[C@]12C (some centres undefined)
active: locus YLR027C, strain aat2, active compounds read low 0.918 | locus YLR113W, strain HOG1, active compounds read low 0.439 | locus YLR262C, strain YPT6 (second series), active compounds read low 0.776 | locus YLR320W, strain mms22, active compounds read low 0.812 | locus YLR330W, strain CHS5, active compounds read low 0.903 | locus YLR342W, strain FKS1, active compounds read low 0.699 | locus YLR418C, strain cdc73, active compounds read low 0.77 | locus YMR205C, strain PFK2, active compounds read low 0.846 | locus YNL071W, strain lat1, active compounds read low 0.72 | locus YOR184W, strain ser1, active compounds read low 0.853 | locus YOR231W, strain MKK1, active compounds read low 0.814 | locus YPL051W, strain arl3, active compounds read low 0.913 | locus YPL256C, strain CLN2, active compounds read low 0.8
inactive: locus YJR043C, strain POL32, active compounds read low 1.02 | locus YJR066W, strain TOR1, active compounds read low 0.941 | locus YKL009W, strain mrt4, active compounds read low 0.959 | locus YKL068W, active compounds read low 0.993 | locus YKL085W, strain MDH1 (second series), active compounds read low 0.991 | locus YKL085W, strain MDH1, active compounds read low 0.991 | locus YKL160W, strain elf1, active compounds read low 0.92 | locus YKL190W, strain CNB1, active compounds read low 1.02 | locus YKR001C, strain vps1, active compounds read low 0.931 | locus YKR026C, strain gcn3, active compounds read low 1 | locus YKR091W, strain srl3, active compounds read low 0.993 | locus YLL001W, strain dnm1, active compounds read low 0.99 | locus YLL026W, active compounds read low 0.986 | locus YLL041C, strain sdh2, active compounds read low 1.01 | locus YLR039C, strain RIC1, active compounds read low 0.88 | locus YLR058C, strain SHM2, active compounds read low 0.972 | locus YLR102C, strain apc9, active compounds read low 1.01 | locus YLR221C, strain rsa3, active compounds read low 0.932 | locus YLR258W, strain gsy2, active compounds read low 0.958 | locus YLR262C, strain YPT6, active compounds read low 0.792 | locus YLR268W, strain sec22, active compounds read low 1 | locus YLR342W, strain FKS1 (second series), active compounds read low 0.933 | locus YLR357W, strain rsc2, active compounds read low 0.982 | locus YLR370C, strain arc18, active compounds read low 0.998 | locus YLR371W, strain rom2, active compounds read low 1.01 | locus YLR384C, strain iki3, active compounds read low 0.992 | locus YML016C, strain PPZ1, active compounds read low 1.05 | locus YML032C, strain rad52, active compounds read low 0.981 | locus YML120C, strain ndi1, active compounds read low 0.988 | locus YML124C, strain tub3, active compounds read low 1 | locus YMR058W, strain fet3, active compounds read low 0.976 | locus YMR078C, strain ctf18, active compounds read low 1.01 | locus YMR125W, strain sto1, active compounds read low 0.983 | locus YMR129W, active compounds read low 1 | locus YMR223W, strain ubp8, active compounds read low 0.98 | locus YMR231W, strain pep5, active compounds read low 0.977 | locus YMR263W, strain SAP30, active compounds read low 0.998 | locus YMR307W, strain GAS1, active compounds read low 0.843 | locus YNL067W, strain RPL9B, active compounds read low 0.98 | locus YNL153C, strain GIM3, active compounds read low 0.982 | locus YNL183C, strain NPR1, active compounds read low 0.908 | locus YNL209W, strain ssb2, active compounds read low 1 | locus YNL233W, strain BNI4, active compounds read low 0.927 | locus YNL248C, strain rpa49, active compounds read low 1.04 | locus YNL250W, strain rad50, active compounds read low 1.04 | locus YNL271C, strain bni1, active compounds read low 1.01 | locus YNL298W, strain CLA4, active compounds read low 1.05 | locus YNL307C, strain MCK1, active compounds read low 0.917 | locus YNL322C, strain KRE1 (second series), active compounds read low 0.999 | locus YNL322C, strain KRE1, active compounds read low 1.01 | locus YNR049C, strain mso1, active compounds read low 0.99 | locus YNR052C, strain pop2, active compounds read low 0.971 | locus YOL006C, strain TOP1, active compounds read low 0.909 | locus YOL012C, strain htz1 0.571 | locus YOL147C, strain pex11, active compounds read low 1.02 | locus YOR001W, strain rrp6, active compounds read low 0.995 | locus YOR061W, strain CKA2, active compounds read low 0.999 | locus YOR069W, strain VPS5, active compounds read low 1.02 | locus YOR070C, strain gyp1, active compounds read low 0.971 | locus YOR080W, strain dia2, active compounds read low 1.01 | locus YOR083W, strain WHI5, active compounds read low 0.984 | locus YOR106W, strain vam3, active compounds read low 0.933 | locus YOR136W, strain idh2, active compounds read low 1.01 | locus YOR144C, strain elg1, active compounds read low 1.01 | locus YOR265W, strain rbl2, active compounds read low 0.98 | locus YOR270C, strain vph1, active compounds read low 0.99 | locus YOR290C, strain snf2, active compounds read low 1.01 | locus YOR316C, strain cot1, active compounds read low 1.01 | locus YPL078C, strain atp4, active compounds read low 0.943 | locus YPL106C, strain sse1, active compounds read low 0.989 | locus YPL240C, strain hsp82, active compounds read low 0.992 | locus YPR119W, strain clb2, active compounds read low 0.994 | locus YPR141C, strain kar3, active compounds read low 1.01 | locus YPR163C, strain tif3, active compounds read low 1.02 | locus YPR167C, strain met16, active compounds read low 1.02 | strain wtn01, active compounds read low 1.03
